# NPC1 prom act = activates the NPC1 promoter; hit rate 2.4% among 320,000; Potency, µM (highest dose often 9.22 µM), for the others: top-dose activation, hits mostly activators; AID 485313; Huh7 NPC1 promoter luciferase reporter, 24 h; also: % of control where 0% means no effect; nearly all actives have a fitted effect of over 60% in size
#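 Stably transfected Huh7 (NPC1 promoter→luciferase), 1500 cells/well in Opti-MEM + 10% FBS, 2 h settle, then compound 24 h at 37 °C. Luminescence after 10 min with Amplite reagent.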
# ELG1 genotox = induces genotoxicity in HEK293T cells with luciferase-tagged ELG1; HEK293T ELG1-luciferase reporter, luminescence, 16 h; hit rate 1.3% among 330,000; Potency, µM (top dose mostly 46 µM), without a hit: at the highest dose activity change, positive = activation, usual class: activators; also: % of control where 0% means no effect; nearly all actives have a fitted effect of over 60% in size
#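 ELG1-luciferase HEK293T cells, 2,000/well; compound pinned in; 16 hr, 37 °C, 5% CO2; ONE-Glo, 30 min RT; luminescence on CCD imager.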
# SMN2 splice up = enhancers of SMN2 splice variant expression. hit rate 2.8% among 210,000. Potency, µM (titrated, usually from 46.1 µM), for inactives: top-dose activity change, positive = activation, usual class: activators. HEK293 SMN2-luciferase splicing reporter, luminescence, 30-36 h; also: % of control where 0% means no effect; nearly all actives have a fitted effect of over 55% in size
#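 HEK293 cells carry an SMN2 […]–luciferase reporter in which exon 7 inclusion puts luciferase in frame. Cells were plated 10-12 h before compound addition, then incubated 30-36 h at 37C. ONE-Glo luminescence was read; sodium butyrate at 4.5 mM final served as control.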
# Rab9 promoter act = activators of Rab9 promoter; Huh7 Rab9 promoter-luciferase reporter, luminescence, 24 h; Potency, µM (highest dose often 9.22 µM), without a hit: at the top dose activation, negative = inhibition, most hits filed as activators; hit rate 2.8% among 320,000; AID 485297; also: % of control where 0% means no effect; nearly all actives have a fitted effect of over 60% in size
#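 Huh7 reporter line, Rab9 promoter upstream of luciferase. Compound exposure 24 h at 37 °C in reduced-serum medium with 10% FBS. Read-out: luminescence.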
# ELG1 DNA repair = ELG1-dependent DNA repair inhibition; hit rate 2.3% among 330,000; AID 504467; HEK293T ELG1-luciferase reporter, luminescence, 16 h; DNA damage induced by 5-fluorouridine; Potency, µM (series often up to 46.1 µM), for inactives: top-dose activity change, negative = inhibition, usual class: inhibitors; also: % is scaled to controls: 0 for no effect and ±100 for the full control effect; nearly all actives have a fitted effect of over 55% in size
#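 Luminescence from the luciferase reporter, measured 30 min after ONE-Glo reagent at room temperature, was the read-out. Beforehand, 2,000 cells per well were exposed for 16 hr at 37 °C to 5-fluorouridine together with compound or vehicle.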
# FLuc modulator = inhibits or activates purified firefly luciferase, miR-21 counter-screen | P08659 | purified FLuc, Km substrates, luminescence inhibition | Potency, µM (series often up to 57.5 µM), for the others: at the top dose activity change, negative = inhibition, hits mostly inhibitors | hit rate 6.9% among 360,000 | AID 588342;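 also: plate controls were vehicle for no effect and reference inhibitor for full effect; nearly all actives have a fitted effect of over 55% in size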
# Target sequence (P08659 whole entry, looked up): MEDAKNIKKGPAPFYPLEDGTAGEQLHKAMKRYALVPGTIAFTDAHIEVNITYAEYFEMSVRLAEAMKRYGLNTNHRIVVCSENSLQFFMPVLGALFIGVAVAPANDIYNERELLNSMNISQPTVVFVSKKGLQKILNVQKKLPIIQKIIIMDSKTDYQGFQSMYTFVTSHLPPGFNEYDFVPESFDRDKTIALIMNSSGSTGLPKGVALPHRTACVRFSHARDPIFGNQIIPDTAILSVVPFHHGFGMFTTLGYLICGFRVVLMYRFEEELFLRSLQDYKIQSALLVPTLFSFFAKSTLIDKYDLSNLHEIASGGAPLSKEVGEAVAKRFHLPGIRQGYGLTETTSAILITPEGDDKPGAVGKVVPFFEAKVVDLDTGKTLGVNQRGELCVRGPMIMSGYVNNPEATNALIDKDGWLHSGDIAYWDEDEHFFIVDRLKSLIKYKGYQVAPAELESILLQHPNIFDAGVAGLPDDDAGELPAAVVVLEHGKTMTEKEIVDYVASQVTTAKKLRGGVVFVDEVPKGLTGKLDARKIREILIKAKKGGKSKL
#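 Biochemical qHTS of compounds, final roughly 60 µM downward over six points, against 10 nM purified firefly luciferase using Km concentrations of substrates (10 uM D-luciferin, 10 uM ATP) in Tris acetate pH 7.5 buffer; luminescence output.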
# Starred values were filed as active, the others as inactive; ? = inconclusive; . = no result shown; [ ] = another dose, or the depositor's remark. Only some compounds are listed: those with a hit (about 9.2% of all), similar ones and a draw of the others. Calls follow the shape of the dose curve; as a rule, active = well fitted curve in the direction sought with a large enough effect; inconclusive = small, poorly fitted or top-dose-only effect, or another doubt; inactive = no such curve, though single readings can be large; an effect the other way counts as inactive or inconclusive. Potency is read from the fitted curve at half-maximal effect.
SMILES,NPC1 prom act,ELG1 genotox,SMN2 splice up,Rab9 promoter act,ELG1 DNA repair,FLuc modulator
O=C(OCC(F)(F)F)c1cccc(COc2ccc3ccccc3c2)c1,1µM*,?,0.45µM*,?,?,3.4µM*
COc1ccc(-n2nc3cc(C)c(N)c(Br)c3n2)cc1,2.8µM*,7.3µM*,7.9µM*,1.3µM*,?,1.1µM*
C[C@H](N=C1NS(=O)(=O)c2ccccc21)C(=O)OCc1cc([N+](=O)[O-])cc2c1OCOC2,-3%,-2%,.,0%,3%,?
Cc1cc(/C=C2/C(=O)NN(c3ccccc3)C2=O)c(C)n1-c1ccc(O)cc1,?,?,-77%,2.5µM*,?,0.15µM*
COc1cccc(/C=N/Nc2nc(N3CCCC3)nc(N3CCCC3)n2)c1O,-2%,-10%,-6%,-1%,15µM*,?
Cc1nc(-c2ccccc2)sc1C(=O)NN,-5%,-9%,-32%,-10%,-27%,4%
Cc1nnc(SCC(=O)Nc2cccc(S(=O)(=O)N3CCCCC3)c2)s1,-7%,-1%,.,-3%,-13%,.
N#C/C(=C\c1cccnc1)c1ccc(Br)cc1,5%,2%,.,1%,-14%,?
O=C(O)c1cc(OCc2ccccc2)cc(OCc2ccccc2)c1,-1%,-6%,.,-8%,-5%,1%
CCC(=O)N1c2ccccc2CC1C(=O)NCc1ccccc1Cl (stereo unspecified),.,.,.,.,.,-1%
Cc1ccc(C(=O)CCC2CCCCC2=O)cc1 (stereo unspecified),?,21µM*,-7%,?,?,13µM*
CCc1cccc(C)c1NC(=O)CSc1nc2c(c(=O)[nH]1)CCC2,.,.,.,.,.,-5%
O=C(Nc1cccnc1)c1cc(-c2ccc(Br)cc2)on1,-1%,5.8µM*,11%,0%,?,2.1µM*
Cn1c(=O)n(/N=C/c2ccccc2)c2ccccc21,27%,2%,?,17%,?,15µM*
COc1ccc(S(=O)(=O)N(C)c2ccc(C(=O)Nc3cccnc3)cc2)cc1,10%,-20%,.,-1%,23µM*,2%
CCOc1ccc(-n2nc3ccc(NC(=O)Cc4ccccc4)cc3n2)cc1,.,.,-6%,.,.,3%
Cc1ccccc1C(=O)O/N=C(\N)c1ccccc1,3.5µM*,1.6µM*,.,0.79µM*,?,0.17µM*
Cc1nc(Cl)cc(N/N=C/c2ccc(O)cc2)n1,15%,?,.,6%,?,21µM*
CCC(C(=O)NC1CCCC1)N(C(=O)Cn1nnc(-c2ccc(C)o2)n1)c1cccc(OC)c1 (stereo unspecified),-1%,1%,.,0%,7%,0%
Cc1ccc(NC(=O)C(=O)NCC2CCCO2)cc1 (stereo unspecified),?,?,14µM*,4µM*,?,?
O=C(CN(Cc1ccccc1)C(=O)c1ccco1)NCc1ccc(F)cc1,-4%,-2%,-13%,-6%,0%,3%
O=C(O)c1cccc(-n2cnc3cccnc32)c1,.,.,-3%,.,.,-13%
CC(C)(C)OC(=O)N/N=C\c1ccc([N+](=O)[O-])s1,23%,5%,-55%,17%,?,27µM*
Brc1ccc2oc(-c3ccn[nH]3)cc2c1,2.2µM*,?,.,2.5µM*,?,3µM*
Cc1cc(NC(=O)N2CCC(CN3CCOCC3)CC2)ccc1Br,.,.,.,.,.,-10%
SMILES,NPC1 prom act,ELG1 genotox,SMN2 splice up,Rab9 promoter act,ELG1 DNA repair,FLuc modulator
Cc1sc2ncnc(N3CCN(c4ncccn4)CC3)c2c1C,-4%,-13%,-26%,0%,-10%,0%
CC1=C(OC(=O)c2ccccc2)C(C)(C)C(c2ccc(Br)cc2)OC1=O (stereo unspecified),-3%,1%,-4%,-1%,2%,3%
CCOC(=O)c1c(-c2ccc(C)o2)csc1NC(=O)CN1CCCCC1,-1%,1%,-28%,-2%,-10%,-18%
CCCN(C/C=C/I)C1CCc2cccc(O)c2C1 (stereo unspecified),.,.,-16%,.,.,.
COc1ccccc1OCCNC(=O)c1cccc(S(=O)(=O)N2CCN(C)CC2)c1,-4%,12%,.,1%,11%,13µM*
CN(C)c1ccc(/C=N/NC(=O)c2sccc2-n2cccc2)cc1,?,-1%,20%,4µM*,?,?
C=CC[C@@H](CC(=O)N(CCO)Cc1ccccc1)C(=O)NC[C@H](OC(=O)[C@@H](CC=C)Cc1ccc(F)cc1)c1ccccc1,.,-8%,.,.,5.8µM*,.
Clc1ccc(SCc2cn3ccsc3n2)cc1,2.8µM*,?,25%,4µM*,?,11µM*
Cc1cccc(C(=O)NC(=S)NNC(=O)c2cccs2)c1,-5%,1%,-86%,-2%,21µM*,-21%
COc1ccc(-c2nc3ccc(C)cc3c(=O)o2)cc1OC,2%,-2%,.,0%,0%,3.4µM*
CC(=O)Nc1ccc2oc(-c3ccccc3)nc2c1,1.3µM*,?,10µM*,2.5µM*,?,7.6µM*
O=c1[nH]c(CSc2ccccn2)nc2c1cnn2-c1ccccc1,17%,2%,-4%,16%,1%,?
CCOC(=O)c1ccc(NC(=O)c2cn(CCC#N)nc2-c2ccc3c(c2)OCCO3)cc1,-1%,-1%,10%,-2%,15µM*,4%
COc1cc(NC(=O)/C=C/c2ccccc2)c(C(=O)O)cc1OC,4%,15%,.,7%,?,6µM*
O=C(CN1C=NS(=O)(=O)c2ccccc21)Nc1ccc(Br)cc1,.,.,.,.,.,8%
Cc1cc(Cl)ccc1OCC(=O)Nc1nc(N)nc(N)n1,.,.,-7%[9.22 µM],.,.,.
Cc1ccc(C(=O)Nc2ccc(CC(=O)O)cc2)o1,2%,0%,?,-1%,16%,?
COC(=O)c1c(C)nn(-c2ccc(F)c(Cl)c2)c1-c1cc(C)on1,-1%,-8%,.,-1%,?,2%
